Screening results as filed in PubChem BioAssay.
Shown are actives, neighbours in structure and some others; about 14% of the full set was active somewhere.
Pf growth 48h: inhibits P. falciparum growth in the first generation, 48 h. P. falciparum luciferase growth in erythrocytes, 48 h. Potency, µM (series often up to 28.7 µM), without a hit: top-dose activity change, negative = inhibition, usual class: inhibitors. actives 5.9% (n = 310,000). AID 504832; also: potency is read from the fitted curve at half-maximal effect
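Growth was read as firefly luciferase luminescence after a 48 h, 37 C, 5% CO2 exposure of compounds to reporter-bearing P. falciparum cultures (0.1% parasitemia, 2% hematocrit final) in Albumax-supplemented RPMI 1640.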
HCV inh: HCV inhibition. Potency, µM (titrated, usually from 41.8 µM), inactives show at the highest dose activity change, negative = inhibition, hits mostly inhibitors. Huh7.5.1 HCVcc-Cre infection, luciferase reporter, 44 h. AID 651820. actives 3.4% (n = 340,000); also: potency is read from the fitted curve at half-maximal effect
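Seed cells (1,000/well) for 4 h; treat with compound and infect with HCVcc-Cre, moi about 0.5. Incubate 44 h, then detect luciferase activity.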
Pf growth 96h: inhibits malaria parasite growth, 96 h; P. falciparum luciferase reporter growth, 96 h; actives 6.9% (n = 320,000); Potency, µM (titrated, usually from 28.7 µM), inactives show at the top dose activity change, negative = inhibition, actives largely listed as inhibitors; also: potency is read from the fitted curve at half-maximal effect
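96 h incubation, 37 C, 5% CO2, of luciferase-reporter P. falciparum-infected RBCs (2% hematocrit, 0.05% parasitemia final) with test compounds; endpoint luminescence.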
HCMV antiviral: human cytomegalovirus inhibition; HFF cells, HCMV-luciferase reporter, 72 h; active compounds read low; activity change, negative = inhibition, % at 57.5 µM; actives 4.5% (n = 410,000); in the data active = activity change below about -60%; inconclusive = no clear call, values can overlap the other calls; inactive = above about -39%
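Cell-based, HFFs, 1000 cells/well, 16 h 37C; cpds in DMSO + HCMV-luc, MOI 1 PFU/cell; 72 h 37C; OneGlo luminescence after 5 min RT; norm. to buffer vs Salinomycin 10uM.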
LASV entry inh: inhibitors of Lassa virus binding or cell entry | actives 1.2% (n = 300,000) | Lassa virus pseudotype entry inhibition, cell reporter | Potency, µM (top dose mostly 37.9 µM), without a hit: top-dose activity change, negative = inhibition, usual class: inhibitors | AID 540256; calls by dose curve; tested in HEK293 cells; also: potency is read from the fitted curve at half-maximal effect; nearly all actives have a fitted effect of over 50% in size
Marburg entry inh: inhibitors of Marburg virus binding or cell entry; Marburg virus pseudotyped entry inhibition, cell reporter; AID 540276; actives 1.8% (n = 300,000); Potency, µM (series often up to 37.8 µM), for inactives: at the top dose activity change, negative = inhibition, most hits filed as inhibitors; calls by dose curve; tested in HEK293 cells; also: potency is read from the fitted curve at half-maximal effect
An asterisk follows results filed as active; [ ] = remark or other dose. Unless noted, calls follow the shape of the dose curve; as a rule, active = well fitted inhibition curve with a large enough effect; inconclusive = small, poorly fitted or top-dose-only effect, or another doubt; inactive = no such curve, though single readings can be large or run the other way. % is scaled to controls: 0 for no effect and ±100 for the full control effect.

How did CCOc1ccccc1NC(=O)CSc1nnc(-c2cnccn2)n1C do in these assays?
Pf growth 48h: -1%; HCV inh: -7%; Pf growth 96h: 1.9µM*; HCMV antiviral: 29; LASV entry inh: -1%; Marburg entry inh: 4%

Results for CCc1ccc(C(=O)CN(C#N)c2nc(C)cc(C)n2)cc1 ?
Pf growth 48h: 0%; HCV inh: inconclusive; Pf growth 96h: inconclusive; HCMV antiviral: inconclusive; LASV entry inh: inconclusive; Marburg entry inh: 11µM*

What do the screens show for `COC(=O)C1=CN(c2ccc(F)cc2)C=C(C(=O)OC)C1c1ccc([N+](=O)[O-])cc1`?
Pf growth 48h: 7.4µM*; Pf growth 96h: 9.3µM*; HCMV antiviral: -7; LASV entry inh: inconclusive; Marburg entry inh: inconclusive

How did CC(=O)c1ccc(N2CCN(c3ccc(C(F)(F)F)cn3)CC2)cc1 do in these assays?
Pf growth 48h: -11%; HCV inh: inconclusive; HCMV antiviral: inconclusive; LASV entry inh: 3%; Marburg entry inh: -3%

What do the screens show for `O=C(O)CCSc1nnc(SCC(=O)NC2CCS(=O)(=O)C2)s1` (stereo unspecified)?
HCV inh: 5%; HCMV antiviral: 29; LASV entry inh: inconclusive; Marburg entry inh: 18%

Results for Nc1ccn([C@@H]2O[C@H](CNCc3ccc(-c4cc(C(F)(F)F)ccc4Cl)o3)[C@@H](O)[C@H]2O)c(=O)n1 ?
HCMV antiviral: 6

What do the screens show for `O=C(CSCc1c(F)cccc1Cl)NCc1cccnc1`?
Pf growth 48h: -1%; HCV inh: 35%; Pf growth 96h: inconclusive; HCMV antiviral: -18; LASV entry inh: 3%; Marburg entry inh: 8%

How did C#CCOCCOCCOCCNc1nc(N2CCN(C(=O)Cn3cc(CCCN=C(N)N)nn3)CC2)nc(N2CCN(C(=O)Cn3cc(CCCN=C(N)N)nn3)CC2)n1 do in these assays?
Pf growth 48h: inconclusive; HCV inh: -4%[8.37 µM]; Pf growth 96h: 0.033µM*; LASV entry inh: 2%; Marburg entry inh: 10%

Results for Cc1ccc(NC(=O)Nc2ccnc(-c3cccnc3)n2)cc1 ?
Pf growth 48h: 33%[1.15 µM]; HCV inh: 11µM*; Pf growth 96h: inconclusive; HCMV antiviral: -87*; LASV entry inh: inconclusive; Marburg entry inh: inconclusive

What do the screens show for `COC1=C(CC=C(C)C)C2=C(CCC(=O)O2)CC1`?
Marburg entry inh: 5%

Results for CCOCCCNC(=O)c1ccc2c(c1)N=C(CC)c1cc(Br)ccc1S2 ?
Pf growth 48h: 4.1µM*; HCV inh: -29%; Pf growth 96h: inconclusive; HCMV antiviral: -88*; LASV entry inh: inconclusive; Marburg entry inh: inconclusive

How did CC(C)(C)S(=O)N1Cc2cc(C(=O)NCc3ccc4c(c3)OCO4)nc(-c3cccc(-c4cc5ccccc5o4)c3)c2[C@@H]1CCO (stereo partly specified) do in these assays?
HCMV antiviral: -4

What do the screens show for `CC1CCCC(C)N1/N=C/c1c[nH]c2ccc(Br)cc12` (stereo unspecified)?
Pf growth 48h: inconclusive; HCV inh: -13%; Pf growth 96h: inconclusive; HCMV antiviral: -78*; LASV entry inh: -9%; Marburg entry inh: inconclusive

What do the screens show for `O=C(/C=C/c1ccc(S(=O)(=O)N2CCOCC2)cc1)Nc1cc(F)ccc1F`?
HCV inh: inconclusive; HCMV antiviral: 42; LASV entry inh: -29%[46.1 µM]; Marburg entry inh: inconclusive

Results for CCOc1cc(/C=C\[N+](=O)[O-])ccc1OCC(=O)Nc1ccccc1C ?
Pf growth 48h: 5%; HCV inh: 11µM*; Pf growth 96h: 11%; Marburg entry inh: 0%

Results for CCN(C(=O)COC(=O)C12CC3CC(CC(O)(C3)C1)C2)c1c(N)n(Cc2ccccc2)c(=O)[nH]c1=O ?
HCV inh: 16%; HCMV antiviral: 0

Results for CCN(C(=O)CSc1nc2ccc(Cl)cc2[nH]1)C1CCS(=O)(=O)C1 (stereo unspecified) ?
HCV inh: 7%; HCMV antiviral: inconclusive; LASV entry inh: 4%; Marburg entry inh: 0%

Results for COc1ccc(CCNC(=O)c2ccc3c(c2)OCO3)cc1 ?
Pf growth 48h: 32%; HCV inh: 2%; Pf growth 96h: -3%; HCMV antiviral: -14; LASV entry inh: inconclusive; Marburg entry inh: inconclusive

What do the screens show for `CC1Cc2ccccc2N1CC(=O)Nc1ccc2c(c1)OCCCO2` (stereo unspecified)?
Pf growth 48h: inconclusive; HCV inh: 4%; Pf growth 96h: 12µM*; HCMV antiviral: 11

How did O=C1c2[nH]nc(-c3ccccc3O)c2C(c2cccc(Cl)c2)N1Cc1ccco1 (stereo unspecified) do in these assays?
Pf growth 48h: 8.3µM*; HCV inh: 13µM*; HCMV antiviral: 14; LASV entry inh: inconclusive; Marburg entry inh: 13µM*

What do the screens show for `S=C(NCCc1ccccc1)N1CCN(C(=S)NCCc2ccccc2)CC1`?
Pf growth 48h: -13%; HCV inh: inconclusive; Pf growth 96h: 18%; HCMV antiviral: -23; LASV entry inh: 1%[46.1 µM]; Marburg entry inh: inconclusive

How did COc1ccc(NS(=O)(=O)c2cccc(NC(=O)COc3ccccc3[N+](=O)[O-])c2)cc1 do in these assays?
HCV inh: inconclusive; HCMV antiviral: 13; LASV entry inh: 7%; Marburg entry inh: inconclusive

How did O=C(CN1CCN(C(=O)c2ccco2)CC1)Nc1cc(Cl)ccc1Cl do in these assays?
Pf growth 48h: 1µM*; HCV inh: -17%; Pf growth 96h: 35%; HCMV antiviral: -39; LASV entry inh: -28%; Marburg entry inh: 3%

Results for Cc1cccc(CCNC(=O)CC2C(=O)NCCN2CC2CCCCC2)n1 (stereo unspecified) ?
Pf growth 48h: inconclusive; HCV inh: 9%; Pf growth 96h: inconclusive; HCMV antiviral: -17; LASV entry inh: -6%; Marburg entry inh: -2%[46.1 µM]

How did CCN(CC)c1ccc(NC(=O)c2ccccc2F)cc1S(=O)(=O)Nc1ccccc1OC do in these assays?
Pf growth 48h: 4.7µM*; HCV inh: inconclusive; Pf growth 96h: 10µM*; HCMV antiviral: -18; LASV entry inh: inconclusive; Marburg entry inh: inconclusive

How did CC(OC(=O)c1ccccc1NCCO)C(=O)Nc1ccc(S(=O)(=O)N2CCOCC2)cc1 (stereo unspecified) do in these assays?
Pf growth 48h: inconclusive; HCV inh: 8.9µM*; Pf growth 96h: -29%; HCMV antiviral: -20; LASV entry inh: 6%; Marburg entry inh: -21%[46.1 µM]

Results for C=CC[C@@H](CC(=O)N[C@H](CO)Cc1ccccc1)C(=O)N[C@H](COC(=O)[C@@H](CC=C)CC(=O)OC(C)(C)C)Cc1ccccc1 ?
HCV inh: inconclusive; HCMV antiviral: 30

Results for O=C(CSc1nnc(NC(=O)c2cccc(Br)c2)s1)NCC1CCCO1 (stereo unspecified) ?
Pf growth 48h: 31%; HCV inh: 9%; Pf growth 96h: 3%; HCMV antiviral: -98*; LASV entry inh: -15%; Marburg entry inh: -7%
